The values below come from PubChem BioAssay (NCI).

This is part of a sample that, as a whole, favours compounds with a hit. Of some 83,000 tested, about 20% had one in any assay.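 Values shown are percent growth following 48 h exposure of cells in 96-well plates to a single concentration of compound; below 10 was considered active.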 A number with no mark means an inactive call. Activity calls are given as the source filed them.

Test systems include BT-549 breast; MDA-MB-435 melanoma; SW-620 colon; MCF7 breast; HCT-116 colon; HCC-2998 colon; KM12 colon.
Assay in all cases: NCI-60 one-dose screen, 48 h (100 = growth as untreated, 0 = no growth, -100 = all killed)
Holding throughout (conditions): 10 µM unless noted

Turning to `CCN(CC)c1nc(SCC(=O)Nc2nc3ccc(C)cc3s2)nc(-c2ccccc2)c1C#N`, the growth is 93.3% in the experiment with BT-549 breast; 98.5% with MDA-MB-435 melanoma; 97.9% with SW-620 colon; 85.1% in the experiment with MCF7 breast; 83% with HCT-116 colon; 110% with HCC-2998 colon. Besides, the growth with KM12 colon was 104%.
As to `CC(C)C(=O)Nc1n[nH]c2cc(-c3cccc(NS(=O)(=O)C4CC4)c3)ccc12`, the growth is 42.3% in the experiment with BT-549 breast; 12.9% in the experiment with MDA-MB-435 melanoma; 74.5% with SW-620 colon; 33.2% in the experiment on MCF7 breast; 52.5% in the experiment with HCT-116 colon; 83.4% with HCC-2998 colon. Further, the growth in the experiment with KM12 colon is 61.3%.
With `O=S(=O)(NCCCNc1cc(-c2c(-c3cccc(O)c3)nc3sccn23)ccn1)c1cccc(Cl)c1`, the growth is 21.5% with BT-549 breast; 27.4% in the experiment with MDA-MB-435 melanoma; 48.4% with SW-620 colon; 55.5% with MCF7 breast; 33.5% in the experiment with HCT-116 colon; 58.2% with HCC-2998 colon. In addition, the growth in the experiment on KM12 colon was 32.4%.
As to `CC(=O)O[C@]1(C(C)=O)CCC2C3C[C@H](C)C4=CC(=O)CC[C@]4(C)C3CC[C@@]21C` (stereo not given in full), the growth with BT-549 breast was 63.6%; in the experiment with MDA-MB-435 melanoma, 104%; in the experiment with SW-620 colon, 112%; with MCF7 breast it was 90.1%; in the experiment with HCT-116 colon it was 83.6%; with HCC-2998 colon, 106%. In addition, the growth in the experiment with KM12 colon is 103%.
In the case of `COc1cccc(-c2nc3sccn3c2/C=C/C(=O)c2ccc(C(F)(F)F)cc2)c1`, the growth in the experiment on BT-549 breast is 87.3%; with MDA-MB-435 melanoma it was 73.3%; in the experiment on SW-620 colon, 66.3%; in the experiment with MCF7 breast, 65%; in the experiment on HCT-116 colon, 48.4%; with HCC-2998 colon, 102%. In the experiment with KM12 colon, the growth is 73.1%.
For the compound `Nc1n[nH]c2cc(F)c([C@@H]3Nc4c(F)cc5[nH]ncc5c4[C@H]4C5CCC(C5)[C@@H]34)cc12` (stereo not given in full), the growth in the experiment on BT-549 breast is -0.757% (active); in the experiment with MDA-MB-435 melanoma it was -33.4% (active); in the experiment on SW-620 colon, 26.8%; in the experiment on MCF7 breast, 21.6%; in the experiment with HCT-116 colon, -21.2% (active); in the experiment on HCC-2998 colon, 7.27% (active). Moreover, the growth in the experiment on KM12 colon was -40.5% (active).
As for `O=C(Nc1cccc(Oc2nnc(Cl)c3ccccc23)c1)Nc1ccc(Cl)c(C(F)(F)F)c1`, the growth in the experiment with BT-549 breast is -37.2% (active); with MDA-MB-435 melanoma it was -78.4% (active); in the experiment on SW-620 colon, -62.9% (active); in the experiment with MCF7 breast, -35.6% (active); in the experiment on HCT-116 colon, -71.6% (active); in the experiment with HCC-2998 colon it was -86.5% (active). For the same compound, the growth in the experiment on KM12 colon was -60.1% (active).
In the case of `Cc1c(C(=O)NC(Cc2ccccc2)C(O)C(=O)NCc2ccc(F)cc2)[nH]c2ccccc2c1=O` (stereo not given), the growth was 108% in the experiment with BT-549 breast; 101% in the experiment with MDA-MB-435 melanoma; 114% in the experiment on SW-620 colon; 104% with MCF7 breast; 104% in the experiment with HCT-116 colon; 118% with HCC-2998 colon. Further, the growth in the experiment with KM12 colon is 102%.
`CCN(CC)S(=O)(=O)c1cccc(-c2ccc3c(NC(=O)C4CC4)n[nH]c3c2)c1`: the growth in the experiment on BT-549 breast was 1.05% [6.25 µM] (active); with MDA-MB-435 melanoma, 7.53% [6.25 µM] (active); in the experiment on SW-620 colon it was 26.1% [6.25 µM]; in the experiment with MCF7 breast, 6.78% [6.25 µM] (active); with HCT-116 colon it was 11.9% [6.25 µM]; in the experiment on HCC-2998 colon, 43.9% [6.25 µM]. Besides, the growth in the experiment on KM12 colon was 12.6% [6.25 µM].
In the case of `Cc1ccc(S(=O)(=O)n2cc(CNc3ccc(N4CCOCC4=O)cc3)c3ccccc32)cc1`, the growth in the experiment on MDA-MB-435 melanoma was 97%; with SW-620 colon, 78.7%; in the experiment on MCF7 breast, 61.9%; with HCT-116 colon it was 76.8%; with HCC-2998 colon, 97.8%; with KM12 colon it was 96.7%.
For the compound `COc1ccccc1CNCCCN1C(=O)c2ccc3c4c(ccc(c24)C1=O)C(=O)N(CCCNCCCCN)C3=O`, the growth with BT-549 breast is -75.6% (active); in the experiment on MDA-MB-435 melanoma, 1.2% (active); in the experiment on SW-620 colon, -0.0566% (active); with MCF7 breast it was -45.7% (active); in the experiment with HCT-116 colon, -8.71% (active); in the experiment on HCC-2998 colon, -71.8% (active). The growth in the experiment with KM12 colon was -15.8% (active).
Take `O=C1/C(=C\c2c[nH]c3ccccc23)c2ccccc2N1c1c(Cl)cccc1Cl`: the growth in the experiment with BT-549 breast was -22.1% (active); in the experiment with MDA-MB-435 melanoma it was -21.6% (active); in the experiment on SW-620 colon, 5.11% (active); in the experiment on MCF7 breast, 0.197% (active); in the experiment on HCT-116 colon, -100% (active); in the experiment on HCC-2998 colon, -91.9% (active). In addition, the growth in the experiment with KM12 colon was -82.3% (active).
With `O=c1c2cc(F)ccc2sc2c(NCCN3CCCCC3)nc3ccccc3c12`, the growth was 75.1% in the experiment with BT-549 breast; 29.5% in the experiment with MDA-MB-435 melanoma; 29.1% with SW-620 colon; 15.8% in the experiment on MCF7 breast; 25.3% in the experiment on HCT-116 colon; 13.9% with HCC-2998 colon. The growth with KM12 colon was 29%.
In the case of `COc1ccc(-c2cc(-c3cc(OC)c(OC)c(OC)c3)c(C#N)c(N3CCOCC3)n2)cc1O`, the growth was 48.3% in the experiment on BT-549 breast; 28.3% in the experiment with MDA-MB-435 melanoma; 23.1% in the experiment on SW-620 colon; 36.2% with MCF7 breast; 49.1% in the experiment on HCT-116 colon; 17.4% in the experiment on KM12 colon.
With `O=C(c1ccccc1)c1c(/C=C/c2ccccc2)nc2ccccc2c1/C=C/c1ccc(Br)cc1`, the growth with BT-549 breast was 111%; in the experiment on MDA-MB-435 melanoma it was 99.7%; in the experiment on SW-620 colon, 98.3%; with MCF7 breast, 82.7%; in the experiment with HCT-116 colon it was 87.8%; in the experiment with HCC-2998 colon it was 115%. Further, the growth with KM12 colon was 98.7%.
For the compound `NNC(=O)c1nc(N)n(-c2ccc(S(N)(=O)=O)cc2)n1`, the growth with BT-549 breast is 92.7%; in the experiment with MDA-MB-435 melanoma, 97.8%; with SW-620 colon, 96%; in the experiment with MCF7 breast, 102%; in the experiment on HCT-116 colon, 95.3%; in the experiment on HCC-2998 colon, 101%. For the same compound, the growth in the experiment with KM12 colon was 95.5%.
